Each structure is given as a SMILES string. Active and inactive are the calls of the source. Unless noted, no rule for the calls is given here.

A short description of test [1]: resazurin metabolic signal in HepG2 cells – cell-based, resazurin fluorescence, 24 h, PK04 Diversity Set, profiling panel (AID 1172). Also: test concentration not given here. The note with it: HepG2 viability, higher = more signal.
Test [2] can be described thus: budding yeast growth changes without added modifier – OD600, strain BY4716, 24 h, basal condition, primary screen (AID 1173). As to conditions: S. cerevisiae BY4716 growth, OD600, 24 h; higher = more signal, called active from +8 up or from −8 down.
Test [3] can be described thus: viability profiling in MM1S myeloma cells – cell-based, resazurin fluorescence, basal, 24 h, PK04 Diversity Set, profiling panel (AID 1174).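 Also: MM1S multiple myeloma cell line; test concentration not given here.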 As to conditions: higher = more signal, called active from +8 up or from −8 down.
Test [4] deals with Dihydroorotate dehydrogenase (quinone), mitochondrial (Plasmodium falciparum (isolate 3D7)) (UniProt Q08210). Kind of test: inhibition of P. falciparum DHODH – biochemical, C-terminal His tag, absorbance 600 nm, primary screen (AID 1175).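 Also: recombinant parasite enzyme with a five histidine tag at its C terminus; test concentration not given here.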 The note with it: PfDHODH enzyme, DCIP absorbance 600 nm; higher = more signal, called active from +8 up or from −8 down.
Dihydroorotate dehydrogenase (quinone), mitochondrial (Plasmodium falciparum (isolate 3D7)), sequence (Q08210 whole entry, looked up): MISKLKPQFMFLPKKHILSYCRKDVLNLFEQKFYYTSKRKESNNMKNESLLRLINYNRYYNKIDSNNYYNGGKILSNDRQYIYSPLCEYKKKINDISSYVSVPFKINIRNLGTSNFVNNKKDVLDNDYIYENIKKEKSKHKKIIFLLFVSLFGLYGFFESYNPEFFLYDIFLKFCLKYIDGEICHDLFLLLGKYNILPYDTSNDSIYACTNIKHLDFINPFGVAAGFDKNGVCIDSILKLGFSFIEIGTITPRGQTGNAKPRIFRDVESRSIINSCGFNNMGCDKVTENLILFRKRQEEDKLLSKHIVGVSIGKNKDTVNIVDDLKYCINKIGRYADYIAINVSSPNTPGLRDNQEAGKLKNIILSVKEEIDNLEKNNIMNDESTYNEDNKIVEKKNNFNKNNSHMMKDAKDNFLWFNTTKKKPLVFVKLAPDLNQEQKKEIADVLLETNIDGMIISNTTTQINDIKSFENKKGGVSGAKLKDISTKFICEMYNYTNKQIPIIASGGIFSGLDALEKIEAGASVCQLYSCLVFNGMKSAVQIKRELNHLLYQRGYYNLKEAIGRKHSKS
Test [5] in a line: inhibition of PAO1 biofilm formation – strain PAO1, LB-PBS medium, absorbance 600 nm, primary screen (AID 1176). Also: test concentration not given here. The note with it: P. aeruginosa PAO1 growth/biofilm, A600, 12 h; higher = more signal.
Test [6] can be described thus: growth modulation of vineyard yeast isolate – strain RM11-1a, OD600, basal, 24 h, primary screen (AID 1177).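 Also: cultures grown under basal conditions with no added stressor; test concentration not given here.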 The note with it: S. cerevisiae RM11-1a growth, OD600, 24 h; higher = more signal, called active from +8 up or from −8 down.
Test [7] is described as follows: growth of efflux-deficient E. coli DRC39 – strain DRC39, OD650, 24 h, E. coli filamentation inducers, primary screen (AID 1178).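 Also: growth measured as culture turbidity by optical density at 650 nm; test concentration not given here.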 The note with it: E. coli DRC39 acrAB, higher = more signal, called active from +8 up or from −8 down.
A short description of test [8]: growth of efflux-deficient E. coli DRC39 – strain DRC39, OD650, 48 h, E. coli filamentation inducers, primary screen (AID 1179).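 Also: screen aims at cell division blockers that make cells filament.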 The note with it: E. coli DRC39 delta-acrAB growth, higher = more signal, called active from +8 up or from −8 down.
The nature of test [9]: viability profiling in RPMI8226 myeloma cells – cell-based, resazurin fluorescence, basal, 24 h, PK04 Diversity Set, profiling panel (AID 1180).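 Also: RPMI8826 multiple myeloma cell line at 5000 cells per well; test concentration not given here.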 The note with it: higher = more signal. On the technique in general: The colour change of resazurin is a common sign of viable cells or microbes.
Test [10] concerns the target E3 ubiquitin-protein ligase XIAP (Homo sapiens) (UniProt P98170). As to the kind of experiment: small molecules binding XIAP protein – biophysical, small-molecule microarray, fluorescence 635 nm, primary screen (AID 1181).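 Also: score merges 667 nm emission and signal to noise over triplicate slides.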 As to conditions: higher = more signal.

E3 ubiquitin-protein ligase XIAP (Homo sapiens), sequence (P98170 whole entry, looked up): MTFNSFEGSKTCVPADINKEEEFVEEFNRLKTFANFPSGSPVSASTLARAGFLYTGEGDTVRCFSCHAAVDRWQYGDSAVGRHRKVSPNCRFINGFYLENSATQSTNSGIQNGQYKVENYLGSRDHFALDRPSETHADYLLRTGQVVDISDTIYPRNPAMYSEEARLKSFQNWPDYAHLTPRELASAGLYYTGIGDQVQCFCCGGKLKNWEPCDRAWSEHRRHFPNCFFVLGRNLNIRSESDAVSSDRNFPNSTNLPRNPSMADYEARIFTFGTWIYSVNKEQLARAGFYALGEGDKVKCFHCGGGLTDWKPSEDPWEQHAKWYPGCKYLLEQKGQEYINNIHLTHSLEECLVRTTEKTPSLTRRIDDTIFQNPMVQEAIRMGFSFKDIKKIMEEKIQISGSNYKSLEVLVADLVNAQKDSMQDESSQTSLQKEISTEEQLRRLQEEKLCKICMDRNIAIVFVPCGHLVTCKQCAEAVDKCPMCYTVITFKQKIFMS

Regarding `[N-]=[N+]=NCc1ccccc1C[C@]1(C(=O)NCC(O)CO)COC(c2ccc(OCCCO)cc2)=N1` (stereo not given in full), the z-score was 0.0117 in test [1]; -1.46 (inactive) in test [2]; -2.31 (inactive) in test [3]; 0.19 (inactive) in [5]; -0.325 (inactive) in test [6]; -0.0949 (inactive) in test [7]. In addition, the z-score in test [8] was 0.0564 (inactive); in [9], -0.902. Also, the composite z-score in test [4] was 0.0291 (inactive); in test [10], -0.163.
As to `O=C1O[C@H](c2ccccc2)[C@H](c2ccccc2)N2[C@H]1[C@@H](C(=O)Nc1nc3ccccc3s1)[C@]1(C(=O)Nc3ccc(C#CC4=CCCCC4)cc31)[C@H]2c1ccc(OCCO)cc1`, the z-score in test [1] was 0.281; in test [2], 1.63 (inactive); in [3], -0.543 (inactive); in test [5] it was 3.01 (inactive); in test [6], 1.46 (inactive); in [7] it was -0.154 (inactive). The z-score in test [8] is -0.686 (inactive); in [9] it was -0.496. The composite z-score in [4] was -3.03 (inactive); in test [10] it was -0.24.
Consider `COc1ccc([Si](C)(C)[C@@H]2[C@@H](CCO)O[C@]3(C(=O)N(Cc4ccccc4)c4ccc(N(C=O)c5ccccc5)cc43)[C@H]2C)cc1`, for which the z-score in test [1] is -0.131; in [2], 1.59 (inactive); in [3] it was -1.54 (inactive); in [5], 3.19 (inactive); in test [6], 5.4 (inactive); in [7], 1.23 (inactive). Besides, the z-score is 0.843 (inactive) in test [8] and -1.6 in test [9]. Moreover, the composite z-score in test [4] was 0.186 (inactive); in [10], 0.0031.
In the case of `Cc1cccc(/C=C/C=O)c1`, the z-score in test [1] was 0.033; in [2] it was -2.91 (inactive); in [3], -0.0488 (inactive); in test [5], 0.13 (inactive); in [6], -0.181 (inactive); in test [7], 0.578 (inactive). Also, the z-score is 0.35 (inactive) in [8] and 0.387 in test [9]. For the same molecule, the values for the composite z-score in test [4] and in test [10] were -1.16 (inactive) and -0.0559, respectively.
In the case of `O=C(NCc1ccccc1)[C@@H]1c2ccccc2C(=O)N(Cc2cc(F)cc(C(F)(F)F)c2)[C@H]1c1ccc(CO)cc1`, the z-score in [1] is -0.745; in test [2], -0.633 (inactive); in test [3], -0.569 (inactive); in test [5], 0.472 (inactive); in test [6], -0.517 (inactive); in [7], 0.771 (inactive). Also, the z-score in [8] was 0.675 (inactive); in test [9], 0.127. Further, the composite z-score in test [4] was 0.131 (inactive); in test [10], -0.0207.
For the molecule `O=C(NCc1ccccc1)[C@@H]1c2ccccc2C(=O)N(C2CCCCC2)[C@H]1c1ccc(CO)cc1`, the z-score in test [1] is -0.178; in test [2], 0.0854 (inactive); in test [3], -0.765 (inactive); in test [5] it was 0.0993 (inactive); in test [6], 0.138 (inactive); in test [7], 0.0692 (inactive). In addition, the z-score in test [8] was 0.268 (inactive); in test [9], -1.7. For the same molecule, the composite z-score in test [4] is 0.0557 (inactive); in test [10], 0.117.
On to `[N-]=[N+]=NCc1ccccc1C[C@@]1(C(=O)NCc2ccccc2)N=C(c2ccc(OCCCO)cc2)O[C@@H]1c1ccccc1CN=[N+]=[N-]`, for which the z-score in [1] is -0.594; in test [2], 0.548 (inactive); in test [3] it was -0.709 (inactive); in [5], 1.74 (inactive); in test [6] it was 1.28 (inactive); in test [7] it was 0.561 (inactive). Also, the results for the z-score in test [8] and in [9] were 0.678 (inactive) and -0.538, respectively. Further, the composite z-score in [4] is -0.067 (inactive); in test [10], -0.174.
`CC1CC/C=C\[C@H]2OC34C=CCN(CCN5CCOCC5)C(=O)[C@H]3N(CCCCCO)C(=O)[C@@H]4C2C(=O)O1` (stereo not given in full): the z-score in test [1] is -0.693; in [2], -0.501 (inactive); in [3], 0.183 (inactive); in test [5], -0.456 (inactive); in test [6], 0.0357 (inactive); in [7] it was 0.408 (inactive). Also, the z-score in test [8] is 0.45 (inactive); in test [9] it was -0.977. Also, the composite z-score was 1.07 (inactive) in [4] and 0.33 in test [10].
For the molecule `C=CCOC(=O)[C@H]1[C@@H]2C(=O)O[C@@H](c3ccccc3)[C@@H](c3ccccc3)N2[C@@H](c2ccc(OCCOC(=O)[C@@H]3C[C@@H]4C(=O)NCC(=O)N4[C@@H]3c3ccc(O)cc3)cc2)[C@]12C(=O)Nc1ccc(I)cc12`, the z-score is -0.247 in test [1]; 0.528 (inactive) in [2]; -0.897 (inactive) in test [3]; 2.27 (inactive) in test [5]; 0.305 (inactive) in test [6]; -0.641 (inactive) in test [7]. Further, the z-score in test [8] is -0.51 (inactive); in [9] it was -0.433. Further, the results for the composite z-score in [4] and in [10] were 0.31 (inactive) and -0.0066, respectively.
`C=C(CCCC)C(=O)CC[C@H](OC(C)=O)c1ccc(CO)o1`: the z-score was -0.658 in [1]; -0.948 (inactive) in test [2]; 0.982 (inactive) in [3]; -0.0221 (inactive) in test [5]; 0.285 (inactive) in [6]; 0.668 (inactive) in test [7]. The results for the z-score in test [8] and in test [9] were -0.968 (inactive) and 0.496, respectively. The results for the composite z-score in [4] and in [10] were -1.66 (inactive) and 0.343, respectively.
Take `COc1cc2c(cc1O)C(c1ccc(CN3CCCC3)cc1)N(Cc1sc3ccccc3c1Cl)CC2` (stereo not given): the z-score in test [1] was -0.307; in test [2], -1.82 (inactive); in test [3], -0.527 (inactive); in [5], 0.0619 (inactive); in test [6], 0.953 (inactive); in test [7] it was 1.23 (inactive). For the same molecule, the z-score was 0.25 (inactive) in test [8] and -1.05 in [9]. In addition, the composite z-score in test [4] was -2.82 (inactive); in test [10] it was 0.0815.
With `CCCC[C@H]1OB(O)C[C@H]2C1=C(C)Cn1c(=O)n(-c3ccccc3)c(=O)n12`, the z-score in [1] is 0.916; in [2], 0.422 (inactive); in [3] it was -0.441 (inactive); in test [5], -0.638 (inactive); in test [6] it was 0.218 (inactive); in [7] it was -0.13 (inactive). Besides, the values for the z-score in test [8] and in [9] were -0.605 (inactive) and 0.191, respectively. In addition, the composite z-score was -0.0299 (inactive) in test [4] and -0.0599 in test [10].
For the molecule `CN(C)CCCCNC(=O)[C@@H]1C[C@@H]2C(=O)N[C@@H](CCCCN)C(=O)N2[C@@H]1c1cccc(OCCO)c1`, the z-score in [1] is 0.0914; in test [2] it was -0.191 (inactive); in test [3], -0.332 (inactive); in [5], 0.836 (inactive); in test [6], -0.147 (inactive); in test [7], -0.383 (inactive). Further, the z-score in test [8] was -1 (inactive); in [9], -0.165. Moreover, the composite z-score in test [4] was -0.318 (inactive); in test [10], -0.32.

The record behind these values is PubChem BioAssay.
